Data on six molecules can be found in ChEMBL document CHEMBL1961873, “Compounds: GSK PKIS; Assays: Nanosyn kinase panel” (2012).

Test [1] concerns the target Rho-associated protein kinase 1 (Homo sapiens) (UniProt Q13464). As to conditions: at 1 µM.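 Further: reported values are mean percent inhibition of ROCK1.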
Test [2] concerns the target Rho-associated protein kinase 2 (Homo sapiens) (UniProt O75116). As to conditions: at 0.1 µM.
Test [3] shares this target. As to conditions: at 1 µM.
In test [4] the target is Ribosomal protein S6 kinase alpha-1 (Homo sapiens) (UniProt Q15418). As to conditions: at 0.1 µM.
For test [5] the target is unchanged. As to conditions: at 1 µM.
The target in test [6] is Ribosomal protein S6 kinase alpha-3 (Homo sapiens) (UniProt P51812). The conditions noted are these: at 0.1 µM.
Test [7] shares this target. As to conditions: at 1 µM.
In test [8] the target is Ribosomal protein S6 kinase alpha-2 (Homo sapiens) (UniProt Q15349). The conditions noted are these: at 0.1 µM.
The target is the same in test [9]. The conditions noted are these: at 1 µM.
The target of test [10] is Ribosomal protein S6 kinase alpha-6 (Homo sapiens) (UniProt Q9UK32). The conditions noted are these: at 0.1 µM.
Test [11] has the same target. The conditions noted are these: at 1 µM.
The target in test [12] is T1, Serine/threonine-protein kinase Sgk1 (Homo sapiens) (UniProt O00141).
T1 sequence (whole entry): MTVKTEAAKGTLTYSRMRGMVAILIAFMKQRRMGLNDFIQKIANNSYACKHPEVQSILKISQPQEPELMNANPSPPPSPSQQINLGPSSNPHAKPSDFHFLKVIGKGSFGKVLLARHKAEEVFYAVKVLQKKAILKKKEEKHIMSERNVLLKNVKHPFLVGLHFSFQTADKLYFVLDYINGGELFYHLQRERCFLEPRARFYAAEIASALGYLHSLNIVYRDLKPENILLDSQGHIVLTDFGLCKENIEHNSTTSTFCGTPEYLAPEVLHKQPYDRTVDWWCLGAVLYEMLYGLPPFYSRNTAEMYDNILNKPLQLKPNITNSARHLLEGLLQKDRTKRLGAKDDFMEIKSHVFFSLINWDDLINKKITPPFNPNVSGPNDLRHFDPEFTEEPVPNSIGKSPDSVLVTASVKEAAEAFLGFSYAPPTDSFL
As to conditions: at 0.1 µM.

The target in test [13] is T1, Serine/threonine-protein kinase Sgk1 (Homo sapiens). As to conditions: at 1 µM.
Test [14] addresses T2, Serine/threonine-protein kinase Sgk2 (Homo sapiens) (UniProt Q9HBY8).
T2 sequence (whole entry): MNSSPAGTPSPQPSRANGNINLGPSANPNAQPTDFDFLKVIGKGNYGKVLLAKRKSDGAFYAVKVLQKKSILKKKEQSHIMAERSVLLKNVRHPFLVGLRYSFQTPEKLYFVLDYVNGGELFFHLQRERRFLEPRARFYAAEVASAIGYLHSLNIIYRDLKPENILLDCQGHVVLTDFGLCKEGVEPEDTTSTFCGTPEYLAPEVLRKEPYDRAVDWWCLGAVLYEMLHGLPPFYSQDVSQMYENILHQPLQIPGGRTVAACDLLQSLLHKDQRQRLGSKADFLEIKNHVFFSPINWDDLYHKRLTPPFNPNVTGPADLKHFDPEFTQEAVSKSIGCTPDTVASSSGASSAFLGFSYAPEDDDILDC
As to conditions: at 0.1 µM.

For test [15], the target named is T2, Serine/threonine-protein kinase Sgk2 (Homo sapiens). As to conditions: at 1 µM.
Test [16] addresses T3, Serine/threonine-protein kinase Sgk3 (Homo sapiens) (UniProt Q96BR1).
T3 sequence (whole entry): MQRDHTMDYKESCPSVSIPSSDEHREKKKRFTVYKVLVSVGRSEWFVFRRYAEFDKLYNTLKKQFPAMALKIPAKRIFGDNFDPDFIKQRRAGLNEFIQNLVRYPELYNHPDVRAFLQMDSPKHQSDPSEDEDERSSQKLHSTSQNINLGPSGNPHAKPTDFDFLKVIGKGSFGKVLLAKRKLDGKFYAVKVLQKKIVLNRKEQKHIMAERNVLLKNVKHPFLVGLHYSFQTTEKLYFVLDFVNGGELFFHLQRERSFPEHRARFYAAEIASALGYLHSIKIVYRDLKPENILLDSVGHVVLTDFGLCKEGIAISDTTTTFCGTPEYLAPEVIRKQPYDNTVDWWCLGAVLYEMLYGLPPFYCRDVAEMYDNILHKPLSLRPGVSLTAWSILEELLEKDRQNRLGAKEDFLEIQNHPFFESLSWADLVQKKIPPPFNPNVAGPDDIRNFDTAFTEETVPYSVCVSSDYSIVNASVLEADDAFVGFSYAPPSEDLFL
The conditions noted are these: at 0.1 µM.

Test [17] has as its target T3, Serine/threonine-protein kinase Sgk3 (Homo sapiens). As to conditions: at 1 µM.
Test [18] addresses 5'-AMP-activated protein kinase catalytic subunit alpha-1 (Homo sapiens) (UniProt Q13131). As to conditions: at 0.1 µM.
Test [19] shares this target. The conditions noted are these: at 1 µM.
For test [20], the target named is 5'-AMP-activated protein kinase catalytic subunit alpha-2 (Homo sapiens) (UniProt P54646). The conditions noted are these: at 0.1 µM.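 Further: mean inhibition measured on the AMPK complex of alpha2, beta1 and gamma1 subunits.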
Chain of 5'-AMP-activated protein kinase catalytic subunit alpha-2 (Homo sapiens) (P54646 whole entry, looked up): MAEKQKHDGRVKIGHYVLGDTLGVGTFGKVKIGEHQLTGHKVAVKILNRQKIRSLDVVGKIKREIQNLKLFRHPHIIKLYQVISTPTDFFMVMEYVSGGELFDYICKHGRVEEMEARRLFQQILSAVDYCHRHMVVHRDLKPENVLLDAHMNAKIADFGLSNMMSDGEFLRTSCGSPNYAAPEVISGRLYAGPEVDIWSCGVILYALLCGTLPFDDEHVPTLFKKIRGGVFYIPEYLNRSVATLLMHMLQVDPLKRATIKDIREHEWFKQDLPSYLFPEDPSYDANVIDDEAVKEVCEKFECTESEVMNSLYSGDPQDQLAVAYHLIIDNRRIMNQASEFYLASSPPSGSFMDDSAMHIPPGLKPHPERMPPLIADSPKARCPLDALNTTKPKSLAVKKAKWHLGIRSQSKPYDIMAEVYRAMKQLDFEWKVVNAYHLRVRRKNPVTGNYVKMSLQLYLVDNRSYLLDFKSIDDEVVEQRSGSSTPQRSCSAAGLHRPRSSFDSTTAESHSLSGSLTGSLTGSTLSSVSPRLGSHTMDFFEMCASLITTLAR

Chain of Ribosomal protein S6 kinase alpha-1 (Homo sapiens) (Q15418 whole entry): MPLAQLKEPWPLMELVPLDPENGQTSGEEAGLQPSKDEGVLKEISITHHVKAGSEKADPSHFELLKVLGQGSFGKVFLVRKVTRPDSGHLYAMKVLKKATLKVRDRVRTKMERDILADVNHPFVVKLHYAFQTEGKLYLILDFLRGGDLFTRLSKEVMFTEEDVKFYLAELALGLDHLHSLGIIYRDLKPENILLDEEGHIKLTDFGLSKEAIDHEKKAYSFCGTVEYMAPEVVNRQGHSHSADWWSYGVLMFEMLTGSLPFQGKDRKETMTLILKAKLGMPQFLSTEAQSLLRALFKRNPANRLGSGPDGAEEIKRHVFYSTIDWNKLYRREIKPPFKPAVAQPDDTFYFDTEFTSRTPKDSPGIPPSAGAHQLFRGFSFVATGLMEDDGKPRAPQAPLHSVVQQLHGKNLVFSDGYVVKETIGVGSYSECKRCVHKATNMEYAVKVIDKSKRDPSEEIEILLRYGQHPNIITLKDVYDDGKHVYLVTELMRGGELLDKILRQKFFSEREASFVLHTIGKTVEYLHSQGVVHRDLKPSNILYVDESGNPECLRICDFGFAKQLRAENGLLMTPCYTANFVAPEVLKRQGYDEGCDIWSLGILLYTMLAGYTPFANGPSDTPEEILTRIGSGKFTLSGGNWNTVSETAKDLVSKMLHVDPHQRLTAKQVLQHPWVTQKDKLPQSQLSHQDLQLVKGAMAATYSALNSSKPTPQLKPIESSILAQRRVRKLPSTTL
Chain of 5'-AMP-activated protein kinase catalytic subunit alpha-1 (Homo sapiens) (Q13131 whole entry, looked up): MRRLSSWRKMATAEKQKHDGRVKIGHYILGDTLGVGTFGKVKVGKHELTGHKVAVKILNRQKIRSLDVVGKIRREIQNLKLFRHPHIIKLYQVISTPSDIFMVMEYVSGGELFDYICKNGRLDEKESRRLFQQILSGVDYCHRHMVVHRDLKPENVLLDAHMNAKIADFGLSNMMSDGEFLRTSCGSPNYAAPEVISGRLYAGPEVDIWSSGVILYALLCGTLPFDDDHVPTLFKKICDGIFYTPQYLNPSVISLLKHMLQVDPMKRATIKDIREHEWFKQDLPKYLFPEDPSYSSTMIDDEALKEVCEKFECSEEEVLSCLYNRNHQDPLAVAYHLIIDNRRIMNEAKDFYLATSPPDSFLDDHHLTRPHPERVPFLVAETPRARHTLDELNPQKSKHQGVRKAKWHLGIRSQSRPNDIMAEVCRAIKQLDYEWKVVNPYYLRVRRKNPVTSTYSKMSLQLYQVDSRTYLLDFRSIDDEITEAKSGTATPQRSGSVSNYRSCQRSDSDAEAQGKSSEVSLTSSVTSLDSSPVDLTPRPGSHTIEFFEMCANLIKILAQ
Chain of Rho-associated protein kinase 1 (Homo sapiens) (Q13464 2-1354 limits assumed): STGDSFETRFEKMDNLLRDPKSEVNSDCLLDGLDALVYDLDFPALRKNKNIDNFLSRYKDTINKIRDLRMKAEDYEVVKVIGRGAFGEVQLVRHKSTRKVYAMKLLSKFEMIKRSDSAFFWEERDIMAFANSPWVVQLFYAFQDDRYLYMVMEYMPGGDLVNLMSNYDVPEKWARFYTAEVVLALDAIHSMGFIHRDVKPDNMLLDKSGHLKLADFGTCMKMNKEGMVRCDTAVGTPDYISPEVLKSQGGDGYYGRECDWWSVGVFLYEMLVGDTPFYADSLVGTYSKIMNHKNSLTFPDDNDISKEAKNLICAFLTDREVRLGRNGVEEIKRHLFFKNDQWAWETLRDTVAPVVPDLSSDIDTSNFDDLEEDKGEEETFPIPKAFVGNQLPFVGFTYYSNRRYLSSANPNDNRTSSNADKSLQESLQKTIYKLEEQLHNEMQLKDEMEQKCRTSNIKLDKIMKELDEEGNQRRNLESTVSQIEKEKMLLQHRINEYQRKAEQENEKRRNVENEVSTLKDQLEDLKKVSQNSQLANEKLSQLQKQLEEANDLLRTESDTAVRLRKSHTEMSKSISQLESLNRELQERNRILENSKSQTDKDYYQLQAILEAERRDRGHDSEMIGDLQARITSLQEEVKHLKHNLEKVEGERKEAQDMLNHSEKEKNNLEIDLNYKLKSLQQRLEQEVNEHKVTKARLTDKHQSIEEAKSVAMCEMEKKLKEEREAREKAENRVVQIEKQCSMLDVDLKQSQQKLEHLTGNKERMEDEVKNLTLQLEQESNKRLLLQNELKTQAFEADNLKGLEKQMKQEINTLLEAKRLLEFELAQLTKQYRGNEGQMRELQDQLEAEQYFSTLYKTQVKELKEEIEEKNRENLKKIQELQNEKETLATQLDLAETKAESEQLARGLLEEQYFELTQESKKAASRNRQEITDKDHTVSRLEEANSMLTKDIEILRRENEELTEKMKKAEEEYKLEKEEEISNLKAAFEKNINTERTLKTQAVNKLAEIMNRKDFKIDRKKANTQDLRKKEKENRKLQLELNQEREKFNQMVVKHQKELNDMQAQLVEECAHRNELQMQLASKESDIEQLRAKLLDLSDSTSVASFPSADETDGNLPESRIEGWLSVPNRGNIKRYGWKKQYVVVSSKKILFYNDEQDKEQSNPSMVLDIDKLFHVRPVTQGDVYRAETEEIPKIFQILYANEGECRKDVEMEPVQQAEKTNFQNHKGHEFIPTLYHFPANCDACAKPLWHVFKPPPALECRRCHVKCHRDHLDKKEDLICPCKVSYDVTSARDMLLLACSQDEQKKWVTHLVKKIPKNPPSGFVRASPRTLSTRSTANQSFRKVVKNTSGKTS
Chain of Rho-associated protein kinase 2 (Homo sapiens) (O75116 whole entry, looked up): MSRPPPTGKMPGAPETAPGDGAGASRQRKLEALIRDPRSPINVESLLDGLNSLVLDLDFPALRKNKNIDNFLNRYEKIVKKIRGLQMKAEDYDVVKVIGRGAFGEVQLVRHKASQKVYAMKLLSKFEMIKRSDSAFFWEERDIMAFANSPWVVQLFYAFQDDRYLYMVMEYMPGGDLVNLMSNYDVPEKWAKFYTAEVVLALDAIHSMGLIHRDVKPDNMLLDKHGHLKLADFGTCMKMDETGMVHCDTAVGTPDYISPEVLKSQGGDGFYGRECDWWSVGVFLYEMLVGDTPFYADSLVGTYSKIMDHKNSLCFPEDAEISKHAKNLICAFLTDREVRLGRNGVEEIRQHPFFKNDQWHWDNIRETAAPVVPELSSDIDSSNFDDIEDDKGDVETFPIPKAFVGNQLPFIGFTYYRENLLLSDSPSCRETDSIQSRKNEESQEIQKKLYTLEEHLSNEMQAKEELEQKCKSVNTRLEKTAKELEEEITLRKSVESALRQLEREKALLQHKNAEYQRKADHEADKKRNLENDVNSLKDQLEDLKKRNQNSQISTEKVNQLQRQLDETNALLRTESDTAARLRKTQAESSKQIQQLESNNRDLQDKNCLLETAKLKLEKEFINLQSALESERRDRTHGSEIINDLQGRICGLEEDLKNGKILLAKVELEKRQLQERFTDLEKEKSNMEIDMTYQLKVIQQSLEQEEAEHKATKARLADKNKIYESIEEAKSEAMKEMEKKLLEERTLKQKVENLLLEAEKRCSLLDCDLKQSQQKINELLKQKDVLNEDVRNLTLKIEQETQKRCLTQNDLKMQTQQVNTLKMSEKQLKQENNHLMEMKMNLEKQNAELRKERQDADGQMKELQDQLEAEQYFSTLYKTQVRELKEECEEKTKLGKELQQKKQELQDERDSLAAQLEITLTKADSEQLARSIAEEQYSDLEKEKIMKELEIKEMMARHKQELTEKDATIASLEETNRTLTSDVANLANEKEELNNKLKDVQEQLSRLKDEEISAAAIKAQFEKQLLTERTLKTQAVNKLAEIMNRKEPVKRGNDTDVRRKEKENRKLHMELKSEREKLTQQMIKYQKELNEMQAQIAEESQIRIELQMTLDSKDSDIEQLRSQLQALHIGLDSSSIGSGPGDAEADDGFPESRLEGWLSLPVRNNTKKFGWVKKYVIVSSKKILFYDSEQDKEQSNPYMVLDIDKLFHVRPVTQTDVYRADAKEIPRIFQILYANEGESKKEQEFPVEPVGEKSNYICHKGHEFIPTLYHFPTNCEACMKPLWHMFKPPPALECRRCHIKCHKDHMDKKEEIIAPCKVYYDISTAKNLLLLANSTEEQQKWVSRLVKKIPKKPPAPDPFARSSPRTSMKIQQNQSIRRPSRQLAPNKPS

What is called inhibition is the drop in the measured response relative to a control, in per cent. `COc1cc(Nc2ncc3c(C)nc(-c4cccc(Oc5ccccc5)c4)n3n2)cc(OC)c1OC`: the inhibition in [1] is 1.17%; in test [2] it was 0.99%; in test [3] it was -0.91%; in [4], 1.56%; in [5] it was 7.14%; in [6] it was 0.9%. Further, the inhibition was found to be 8.61% in test [7]; 2.77% in test [8]; 14.4% in [9]; 2.59% in [10]; 13.2% in [11]; 2.08% in [12]. Further, the inhibition in test [13] was -0.71%; in test [14], 1.09%; in test [15], -2.63%; in [16], 0.96%; in test [17] it was -0.95%; in test [18] it was 1.87%. Also, the inhibition in test [19] was 13%; in [20] it was 0.57%.

With `C[C@@H](Oc1cc(-n2cnc3ccc(OCC4CCN(C)CC4)cc32)sc1C(N)=O)c1ccccc1Cl`, the inhibition was determined as 7.23% in test [1]; 3.44% in test [2]; 9.54% in [3]; 3.39% in test [4]; 16.8% in test [5]; 4.17% in [6]. For the same molecule, the inhibition in test [7] amounted to 22.5%; in [8] it was 5.72%; in [9], 22.4%; in test [10], 8.06%; in [11], 42.4%; in test [12], 2.62%. Further, the inhibition was 4.04% in test [13]; 4.94% in test [14]; 3.37% in [15]; 2.38% in test [16]; 3.66% in test [17]; 6.05% in [18]. The figures for the inhibition in test [19] and in [20] were 24.5% and 8.96%, respectively.

As to `CCS(=O)(=O)c1ccc(OC)c(Nc2ncc(-c3cccc(-c4ccccc4F)c3)o2)c1`, the inhibition was found to be 1.4% in [1]; 1.1% in test [2]; 1% in test [3]; 0.18% in [4]; 1.38% in [5]; 0.3% in test [6]. Further, the inhibition in [7] is 0.84%; in test [8] it was 0.3%; in test [9], 2.3%; in test [10], -0.01%; in test [11], 0.75%; in [12], 1.23%. Also, the inhibition is 0.04% in test [13]; 1.37% in [14]; 1.29% in [15]; -0.5% in test [16]; -0.32% in [17]; 0.4% in [18]. In addition, the inhibition in [19] was found to be 0.95%; in test [20], 1.79%.

`Fc1ccc(-c2ncn(C3CCNCC3)c2-c2ccnc(Oc3ccc(F)c(F)c3)n2)cc1`: the inhibition in test [1] is 6.19%; in [2] it was 1.74%; in test [3], 5.45%; in test [4], 0.34%; in test [5] it was 2.83%; in test [6], -0.47%. The inhibition is 1.32% in test [7]; 2.41% in test [8]; 2.42% in test [9]; 0.29% in test [10]; -0.02% in test [11]; 1.79% in [12]. For the same molecule, the inhibition in test [13] came to 3.94%; in test [14] it was 3.89%; in [15], 3.96%; in test [16] it was 2.65%; in test [17] it was 2.26%; in [18], 4.6%. Also, the inhibition came to 5.31% in [19] and 3.75% in test [20].

`NC(=O)c1cc(-c2ccncc2)cc(-c2ccccc2)c1N`: the inhibition in test [1] was 6.72%; in test [2] it was 3.44%; in test [3] it was 9.1%; in [4], 1.01%; in test [5] it was -1.21%; in test [6], 1.46%. The inhibition in [7] came out at 1.47%; in test [8] it was 3.07%; in test [9] it was 2.57%; in test [10], 2.79%; in test [11] it was 2.63%; in [12], 4.37%. Moreover, the inhibition in [13] came to 2.48%; in test [14] it was 4.36%; in test [15], 3.52%; in test [16], 2.61%; in test [17] it was 5.81%; in [18], 3.6%. The inhibition in test [19] was determined as 2.86%; in test [20], 4.45%.

As for `CCN(CC)Cc1ccc(Nc2nccc(-c3cnn4ncccc34)n2)cc1`, the inhibition is 9.36% in test [1]; 2.02% in test [2]; 13.7% in test [3]; 0.21% in test [4]; 2.52% in test [5]; -0.63% in test [6]. Moreover, the inhibition was determined as 2.49% in test [7]; 2.26% in [8]; 3.81% in [9]; 0.43% in [10]; 9.62% in [11]; 1.11% in test [12]. The inhibition in test [13] was 7.61%; in test [14], 3.89%; in [15], 4.57%; in [16] it was 3.92%; in test [17], 2.8%; in [18], 3.26%. Besides, the inhibition in test [19] is 9.99%; in test [20] it was 7.01%.
